ssDAF-12 act = S. stercoralis DAF-12 activation, primary screen. actives 1% (n = 370,000). HEK293 ssDAF-12/GRIP1 lit1-tk-luc reporter, luminescence; % of 3 µM dafachronic acid response. activation, % at 6.8 µM;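 active means activation above the mean over all tested compounds plus 3 SD, cut at about 0.9% in these data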;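 further: 0% = DMSO-only wells and 100% = 3 µM delta7-dafachronic acid wells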
DAX1 inh-1 = inhibits human nuclear receptor DAX1 | P51843 | HEK293 Gal4-DAX1 luciferase reporter, luminescence | inhibition, % at 6.75 µM | actives 0.99% (n = 340,000);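 active means inhibition above the mean over all tested compounds plus 3 SD, cut at about 4.2% in these data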;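 further: 0% = DAX1-transfected cells with DMSO and 100% = empty-vector control cells with DMSO; inhibition shows as a rise in luminescence from relieved DAX1 repression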
hcDAF12 agonist = activates DAF-12 receptor from parasite H. contortus; HEK293 hcDAF-12 lit1-tk-luc reporter, luminescence; 0% DMSO, 100% Δ7-dafachronic acid; actives 1.4% (n = 370,000); activation, % at 6.8 µM;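 active means activation above the mean of all tested compounds plus 3 SD, cut at about 5.5% in these data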;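 further: 100% = response to 3 µM Δ7-dafachronic acid high control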
DAX1 inh-2 = DAX1 (NR0B1) inhibition, primary screen; HEK293T StAR-luciferase reporter, SF-1/DAX-1 repression relief; inhibition, % at 6.8 µM; actives 1.1% (n = 370,000); AID 652010;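 active means inhibition above the mean over all tested compounds plus 3 SD, cut at about 3.6% in these data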;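 further: 0% = DAX-1 cells with DMSO and 100% = cells lacking DAX-1 with DMSO; higher inhibition means more luminescence from relief of DAX-1 repression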
hgDAF12 agonist = activates the H. glycines DAF-12 receptor ligand-binding domain | HEK293 GAL4-hgDAF12 UAS-luciferase reporter, agonist luminescence; normalized to butyrate control | activation, % at 6.8 µM | actives 1.8% (n = 370,000) | AID 687014;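 active means activation above a cutoff set at the mean of all screened compounds plus 3 SD, cut at about 10% in these data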;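 further: 0% = DMSO wells and 100% = sodium butyrate wells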
LXR ag = activates human LXR-beta, counter-screen for hcDAF-12 agonists; shares compounds with hcDAF12 agonist; HEK293 Gal4-LXR tk-luc reporter, luminescence, 24 h; normalized: DMSO 0%, positive control 100%; activation, % at 6.8 µM; 3,400 tested, under 10 active;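 active means mean percent activation of the reporter above a cutoff set as the average over tested compounds plus their standard deviation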
Target sequence (P55055 whole entry, looked up, the tested form may be a part): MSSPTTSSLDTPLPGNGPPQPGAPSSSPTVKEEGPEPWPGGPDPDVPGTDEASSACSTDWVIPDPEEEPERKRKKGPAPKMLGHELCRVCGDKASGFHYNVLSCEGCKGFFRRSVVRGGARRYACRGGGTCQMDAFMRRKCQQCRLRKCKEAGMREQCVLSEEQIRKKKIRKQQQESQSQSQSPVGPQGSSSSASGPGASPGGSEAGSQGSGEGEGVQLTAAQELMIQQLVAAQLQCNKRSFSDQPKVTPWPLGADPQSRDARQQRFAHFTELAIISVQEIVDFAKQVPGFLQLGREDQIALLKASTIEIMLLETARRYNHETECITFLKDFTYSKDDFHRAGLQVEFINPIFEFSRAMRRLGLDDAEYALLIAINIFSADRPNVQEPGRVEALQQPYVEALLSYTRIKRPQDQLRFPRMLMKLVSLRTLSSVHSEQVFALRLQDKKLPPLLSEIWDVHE
hcDAF12 ag = hcDAF-12 agonism, confirmation assay; activation, % at 6.8 µM; HEK293 hcDAF-12 lit1-tk-luc reporter, luminescence; % of Δ7-dafachronic acid response; actives 61% (n = 3,400); AID 743032; shares compounds with hcDAF12 agonist;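 active means mean activation across triplicate tests above the threshold derived from the earlier primary screen, cut at about 5.5% in these data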;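 further: 0% = DMSO only wells and 100% = 3 µM Δ7-dafachronic acid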
hgDAF12 ag = confirmation of H. glycines DAF-12 agonists; shares compounds with hgDAF12 agonist; HEK293 GAL4-hgDAF12 luciferase reporter, agonist mode; percent of butyrate response; activation, % at 6.8 µM; actives 80% (n = 3,300); AID 743050;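 active means mean activation over triplicate wells above the hit cutoff derived from the earlier primary screen, cut at about 11% in these data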;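 further: 0% = DMSO low control and 100% = 2 mM sodium butyrate high control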
LXRb DAF12 ctr = counter-screen for DAF-12 agonists: agonists of human LXR-beta; HEK293 Gal4-LXR luciferase reporter, 24 h; 3,300 tested, under 10 active; activation, % at 6.8 µM; shares compounds with hgDAF12 agonist; AID 743051;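 active means mean activation of the triplicate above a set limit carried over from the primary screen, none filed active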
An asterisk follows results filed as active; / = no result given. A selection: hits, their analogues and other compounds. The true share with any hit is near 4.1%.

SMILES	ssDAF-12 act	DAX1 inh-1	hcDAF12 agonist	DAX1 inh-2	hgDAF12 agonist	LXR ag	hcDAF12 ag	hgDAF12 ag	LXRb DAF12 ctr
CC1=CC(c2ccc(Cl)cc2)n2ncnc2N1 (stereo not drawn)	-2	0	-1	0	2	/	/	/	/
O=C(c1cc(-c2ccc(O)cc2)on1)N1CCCCCC1	0	5.1*	6.8*	2	14*	1	3	17*	1
Clc1ccccc1-c1ncc(-c2ccccc2)o1	1.4*	5.2*	9.7*	2	14*	1	7.8*	21*	1
CCN(CC)C(=O)C(c1ccccc1)S(=O)(=O)N1CCOCC1 (stereo not drawn)	-1	0	-1	-1	1	/	/	/	/
CCOc1ncccc1C(=O)OCC(=O)Nc1ccc(-c2nc3ccc(C)cc3s2)cc1	1.0*	1	7.5*	4.4*	18*	2	5.7*	18*	1
Cc1cc(N)n(-c2cc(C)c3ccccc3n2)n1	1.6*	1	9.9*	4	17*	1	13*	17*	1
COC(=O)[C@]12C[C@H](CC(=O)N3CCSCC3)C(=O)N(Cc3cccc4ccccc34)C1=C[C@H](C1CCCC1)O[C@@H]2C	-1	/	-3	0	1	/	/	/	/
COc1ccc(Cn2cc(CN3[C@H](CC(C)C)COc4cc(Br)ccc4S3(=O)=O)nn2)cc1	-1	/	1	1	1	/	/	/	/
O=C(NCc1ccccc1)OCCN1C(=O)CCC12CCC(c1ccc(Cl)cc1)CC2 (stereo not drawn)	-2	/	-1	-1	3	/	/	/	/
Nc1ccc2nn(-c3ccc(F)cc3)nc2c1	2.3*	4.3*	14*	2	16*	1	2	16*	1
O=C(NNC(=O)C1CC1c1ccccc1)c1cccc([N+](=O)[O-])c1 (stereo not drawn)	0	-1	0	0	1	/	/	/	/
COc1ccc(-c2nc3ccccc3o2)cc1OC	-1	0	4	1	8	/	/	/	/
Cc1ccc(NC(=O)c2cc3ccccc3oc2=N)cc1	0.9*	2	11*	3.7*	14*	1	17*	7	1
O=C1CCC[C@H]2CC3(CC[C@]24CCCN14)OCCO3	-2	/	0	/	-2	/	/	/	/
C=CCn1c(SCC(=O)Nc2ccc(-c3nc4ccc(C)cc4s3)cc2)nnc1-c1ccccc1	0	1	7.2*	4.5*	18*	1	2	10	1
CCN(CC)C(=O)CC[C@H]1CC[C@]2(CCCN(Cc3ccccc3)C2)O1	-1	/	0	1	2	/	/	/	/
COc1ccc(C#CCN(Cc2ccc(OC)cc2OC)C(N)=NC(=O)CCc2ccccc2)cc1	-2	/	-2	-2	1	/	/	/	/
CN(C)S(=O)(=O)c1cccc(C(=O)Nc2ccc3c(c2)CCC3)c1	1	2	6.9*	2	22*	1	7.4*	19*	1
COc1ccccc1C(=O)N1CCCC(c2nc(-c3cccs3)no2)C1 (stereo not drawn)	-1	/	-1	0	1	/	/	/	/
CN1CCSc2ccc(C(=O)Nc3cccc(F)c3)cc21	2.0*	7.4*	11*	3.8*	24*	1	8.3*	25*	1
CC(C)(C)c1ccc2c(c1)C(=O)c1ccccc1C2=O	0	4	11*	4.4*	20*	1	4	13*	1
OCCCNc1ncnc2c1ncn2[C@H]1CN(Cc2ccc(-c3ccccc3)cc2)C[C@@H](CO)O1	-2	/	-2	-2	-1	/	/	/	/
O=C(N/N=C/c1cn(-c2ccccc2)nc1-c1cc2ccccc2o1)c1ccncc1	2.0*	2	6.8*	3	19*	1	4	15*	1
Cc1ccc(Cc2cnc(NC(=O)c3cccs3)s2)cc1	1.5*	2	10*	3.8*	15*	2	7.3*	18*	1
Cc1ccc(-c2c(NC(=O)Nc3ccccc3)nc3ncccn23)cc1	-1	/	2	-1	9	/	/	/	/
SMILES	ssDAF-12 act	DAX1 inh-1	hcDAF12 agonist	DAX1 inh-2	hgDAF12 agonist	LXR ag	hcDAF12 ag	hgDAF12 ag	LXRb DAF12 ctr
CCc1cccc(NC(=O)c2cnn(-c3ccccc3)c2C)c1	0	4	7.9*	3	19*	1	4	16*	1
CCOC(=O)c1c(C)oc2c1c(C(c1cccnc1)N1CCCCC1)c(O)c1ccccc12 (stereo not drawn)	1.8*	4	11*	3	14*	1	6.8*	5	0
Cc1ccc(-c2cc(-c3ccccc3[N+](=O)[O-])[nH]n2)c(O)c1	2.3*	5.3*	9.9*	3	14*	1	9.6*	16*	1
Nc1nc(-c2cc(-c3ccccc3)no2)cs1	1	4	7.9*	2	18*	1	5	21*	1
O=C(Nc1ccc(Cl)cc1Cl)O[C@@H]1CC[C@@]23CCCN2C(=O)CCC[C@H]3C1	-2	/	-1	/	0	/	/	/	/
CCOC(=O)/C(=N\Nc1ncnc2ccccc12)c1ccc(C)cc1	2.5*	0	19*	2	21*	2	19*	20*	1
O=C(CCC(=O)N1CCOc2ccccc21)NCCCN1CCCCC1	-1	0	0	1	1	/	/	/	/
Cc1ccc2nc(-c3ccccn3)oc2c1	2.8*	0	12*	3	14*	1	15*	24*	1
O=C(Nc1nccs1)c1ccc2ccccc2c1	2.2*	3	17*	3	21*	2	14*	26*	1
Cc1ccc(-c2csc(NC(=O)/C=C/c3ccco3)c2C(=O)O)cc1	0	1	11*	3	14*	1	6.0*	11*	1
CN(C)c1cccc(NC(=O)C2Cc3c(-c4cccnc4)ccnc3O2)c1 (stereo not drawn)	-1	/	1	1	4	/	/	/	/
Cc1ccc(-c2cc(-c3ccc(C)cc3O)[nH]n2)cc1	2.9*	5.1*	15*	3	19*	2	10*	22*	1
O=c1c2ccccc2oc2cc(NCCCn3ccnc3)ccc12	1.2*	1	7.2*	3.7*	14*	1	5	17*	1
COC(=O)c1c(NC(=O)c2ccccc2)sc(C(=O)c2ccccc2)c1C	0	1	1	1	2	/	/	/	/
CCCc1nc2c3ccccc3ccn2c1Cc1ccccc1	1.3*	/	7.0*	4.1*	23*	1	12*	16*	1
